Assay results taken from PubChem BioAssay AID1159580 (chemical genetic matrix, 2015).
About 2,000 (36%) of roughly 5,500 compounds were called active. About 18% were inconclusive and are not listed. No stated cut-off is given here; in the data, active means normalized growth mostly below about 0.91 (no sharp cut-off); inconclusive means no clear call, values can overlap the other calls; inactive means mostly above about 0.92. The list shows a part of the results.

Experiment: chemical genetic growth profiling, strain panel (AID 1159580);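 further: tested at 20 µM; growth read once vehicle control cultures reached saturation at 30 °C; 1 = growth at the plate median or of vehicle wells; lower values mean less growth of the strain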
Conditions: growth OD

Measured: normalized growth

CC(=O)NC1SCCC1=O (stereo not drawn)
inactive: S. cerevisiae deletion strains, locus YAL021C, strain ccr4, active compounds read low 1.01 | S. cerevisiae deletion strains, locus YAL026C, strain drs2, active compounds read low 0.983 | S. cerevisiae deletion strains, locus YAL030W, strain snc1, active compounds read low 0.975 | S. cerevisiae deletion strains, locus YBL061C, strain skt5, active compounds read low 0.985 | S. cerevisiae deletion strains, locus YBR009C, strain hhf1, active compounds read low 0.971 | S. cerevisiae deletion strains, locus YBR021W, strain FUR4, active compounds read low 1.02 | S. cerevisiae deletion strains, locus YBR023C, strain chs3, active compounds read low 0.977 | S. cerevisiae deletion strains, locus YBR171W, strain sec66, active compounds read low 0.998 | S. cerevisiae deletion strains, locus YBR229C, strain ROT2, active compounds read low 1.01 | S. cerevisiae deletion strains, locus YBR231C, strain swc5, active compounds read low 0.996 | S. cerevisiae deletion strains, locus YBR279W, strain paf1, active compounds read low 0.99 | S. cerevisiae deletion strains, locus YCL011C, strain gbp2, active compounds read low 0.974 | S. cerevisiae deletion strains, locus YCL016C, strain dcc1, active compounds read low 0.99 | S. cerevisiae deletion strains, locus YCL029C, strain bik1, active compounds read low 1.02 | S. cerevisiae deletion strains, locus YCL061C, strain MRC1, active compounds read low 1 | S. cerevisiae deletion strains, locus YCL069W, strain vba3, active compounds read low 0.981 | S. cerevisiae deletion strains, locus YCR088W, strain abp1, active compounds read low 0.984 | S. cerevisiae deletion strains, locus YDL005C, strain med2, active compounds read low 1.01 | S. cerevisiae deletion strains, locus YDL035C, strain GPR1, active compounds read low 1.03 | S. cerevisiae deletion strains, locus YDL040C, strain nat1, active compounds read low 0.992 | S. cerevisiae deletion strains, locus YDL074C, strain BRE1, active compounds read low 0.994 | S. cerevisiae deletion strains, locus YDL101C, strain DUN1, active compounds read low 1.01 | S. cerevisiae deletion strains, locus YDL134C, strain PPH21, active compounds read low 1.03 | S. cerevisiae deletion strains, locus YDL185W, strain tfp1, active compounds read low 1.01 | S. cerevisiae deletion strains, locus YDL192W, strain arf1, active compounds read low 1.01 | S. cerevisiae deletion strains, locus YDR001C, strain nth1, active compounds read low 0.986 | S. cerevisiae deletion strains, locus YDR069C, strain doa4, active compounds read low 0.977 | S. cerevisiae deletion strains, locus YDR101C, strain arx1, active compounds read low 0.982 | S. cerevisiae deletion strains, locus YDR137W, strain rgp1, active compounds read low 1.01 | S. cerevisiae deletion strains, locus YDR159W, strain sac3, active compounds read low 0.945 | S. cerevisiae deletion strains, locus YDR162C, strain NBP2, active compounds read low 1.02 | S. cerevisiae deletion strains, locus YDR195W, strain ref2 0.97 | S. cerevisiae deletion strains, locus YDR297W, strain sur2, active compounds read low 0.985 | S. cerevisiae deletion strains, locus YDR318W, strain mcm21, active compounds read low 1.02 | S. cerevisiae deletion strains, locus YDR334W, strain swr1, active compounds read low 0.982 | S. cerevisiae deletion strains, locus YDR335W, strain msn5, active compounds read low 0.99 | S. cerevisiae deletion strains, locus YDR388W, active compounds read low 1.02 | S. cerevisiae deletion strains, locus YDR392W, strain spt3, active compounds read low 0.889 | S. cerevisiae deletion strains, locus YDR502C, strain sam2, active compounds read low 0.999 | S. cerevisiae deletion strains, locus YEL003W, strain gim4, active compounds read low 0.976 | S. cerevisiae deletion strains, locus YEL037C, strain rad23, active compounds read low 0.975 | S. cerevisiae deletion strains, locus YEL061C, strain CIN8 (second series), active compounds read low 0.981 | S. cerevisiae deletion strains, locus YEL061C, strain CIN8, active compounds read low 1 | S. cerevisiae deletion strains, locus YER015W, strain faa2, active compounds read low 1.01 | S. cerevisiae deletion strains, locus YER016W, strain bim1, active compounds read low 0.982 | S. cerevisiae deletion strains, locus YER110C, active compounds read low 1.02 | S. cerevisiae deletion strains, locus YER111C, strain swi4, active compounds read low 0.977 | S. cerevisiae deletion strains, locus YER155C, strain BEM2 (second series), active compounds read low 0.958 | S. cerevisiae deletion strains, locus YER155C, strain BEM2, active compounds read low 1.01 | S. cerevisiae deletion strains, locus YER167W, strain BCK2, active compounds read low 1.02 | S. cerevisiae deletion strains, locus YFR010W, strain ubp6, active compounds read low 0.983 | S. cerevisiae deletion strains, locus YGL078C, strain dbp3, active compounds read low 1 | S. cerevisiae deletion strains, locus YGL086W, strain mad1, active compounds read low 0.999 | S. cerevisiae deletion strains, locus YGL167C, strain pmr1, active compounds read low 0.977 | S. cerevisiae deletion strains, locus YGL173C, strain kem1, active compounds read low 0.974 | S. cerevisiae deletion strains, locus YGL227W, strain vid30, active compounds read low 0.986 | S. cerevisiae deletion strains, locus YGL240W, strain doc1, active compounds read low 0.988 | S. cerevisiae deletion strains, locus YGL248W, strain PDE1, active compounds read low 0.999 | S. cerevisiae deletion strains, locus YGL253W, strain hxk2, active compounds read low 0.989 | S. cerevisiae deletion strains, locus YGR135W, strain pre9, active compounds read low 1.05 | S. cerevisiae deletion strains, locus YGR252W, strain gcn5, active compounds read low 1 | S. cerevisiae deletion strains, locus YHR013C, strain ard1, active compounds read low 0.943 | S. cerevisiae deletion strains, locus YHR027C, strain rpn1, active compounds read low 1 | S. cerevisiae deletion strains, locus YHR030C, strain SLT2, active compounds read low 1 | S. cerevisiae deletion strains, locus YHR079C, strain IRE1 (second series), active compounds read low 1 | S. cerevisiae deletion strains, locus YHR094C, strain hxt1, active compounds read low 1.02 | S. cerevisiae deletion strains, locus YHR129C, strain ARP1, active compounds read low 1.01 | S. cerevisiae deletion strains, locus YHR142W, strain chs7, active compounds read low 1.02 | S. cerevisiae deletion strains, locus YHR200W, strain rpn10, active compounds read low 1.02 | S. cerevisiae deletion strains, locus YIL066C, strain RNR3, active compounds read low 0.998 | S. cerevisiae deletion strains, locus YIL073C, strain SPO22, active compounds read low 1.04 | S. cerevisiae deletion strains, locus YIL125W, strain kgd1, active compounds read low 1.01 | S. cerevisiae deletion strains, locus YIR030C, strain dcg1, active compounds read low 1.01 | S. cerevisiae deletion strains, locus YJL092W, strain hpr5, active compounds read low 0.995 | S. cerevisiae deletion strains, locus YJL095W, strain BCK1 (second series), active compounds read low 1 | S. cerevisiae deletion strains, locus YJL095W, strain BCK1, active compounds read low 0.994 | S. cerevisiae deletion strains, locus YJL115W, strain asf1, active compounds read low 0.979 | S. cerevisiae deletion strains, locus YJL129C, strain trk1, active compounds read low 1 | S. cerevisiae deletion strains, locus YJL134W, strain LCB3, active compounds read low 1.01 | S. cerevisiae deletion strains, locus YJL154C, strain vps35, active compounds read low 0.975 | S. cerevisiae deletion strains, locus YJL164C, strain tpk1, active compounds read low 1.01 | S. cerevisiae deletion strains, locus YJL166W, strain qcr8, active compounds read low 0.995 | S. cerevisiae deletion strains, locus YJL168C, strain set2, active compounds read low 1.02 | S. cerevisiae deletion strains, locus YJL187C, strain SWE1 (second series), active compounds read low 0.989 | S. cerevisiae deletion strains, locus YJL187C, strain SWE1, active compounds read low 0.992 | S. cerevisiae deletion strains, locus YJR043C, strain POL32, active compounds read low 1 | S. cerevisiae deletion strains, locus YKL009W, strain mrt4, active compounds read low 0.999 | S. cerevisiae deletion strains, locus YKL068W, active compounds read low 1 | S. cerevisiae deletion strains, locus YKL085W, strain MDH1 (second series), active compounds read low 1.01 | S. cerevisiae deletion strains, locus YKL085W, strain MDH1, active compounds read low 1.01 | S. cerevisiae deletion strains, locus YKL160W, strain elf1, active compounds read low 1.04 | S. cerevisiae deletion strains, locus YKL190W, strain CNB1, active compounds read low 0.998 | S. cerevisiae deletion strains, locus YKR001C, strain vps1, active compounds read low 1.01 | S. cerevisiae deletion strains, locus YKR026C, strain gcn3, active compounds read low 0.977 | S. cerevisiae deletion strains, locus YKR091W, strain srl3, active compounds read low 0.99 | S. cerevisiae deletion strains, locus YLL001W, strain dnm1, active compounds read low 1.02 | S. cerevisiae deletion strains, locus YLL026W, active compounds read low 1 | S. cerevisiae deletion strains, locus YLL041C, strain sdh2, active compounds read low 0.997 | S. cerevisiae deletion strains, locus YLR027C, strain aat2, active compounds read low 1 | S. cerevisiae deletion strains, locus YLR039C, strain RIC1, active compounds read low 1.01 | S. cerevisiae deletion strains, locus YLR058C, strain SHM2, active compounds read low 1.01 | S. cerevisiae deletion strains, locus YLR102C, strain apc9, active compounds read low 1.01 | S. cerevisiae deletion strains, locus YLR221C, strain rsa3, active compounds read low 1.01 | S. cerevisiae deletion strains, locus YLR258W, strain gsy2, active compounds read low 0.985 | S. cerevisiae deletion strains, locus YLR262C, strain YPT6 (second series), active compounds read low 0.99 | S. cerevisiae deletion strains, locus YLR262C, strain YPT6, active compounds read low 1 | S. cerevisiae deletion strains, locus YLR268W, strain sec22, active compounds read low 1 | S. cerevisiae deletion strains, locus YLR320W, strain mms22, active compounds read low 0.999 | S. cerevisiae deletion strains, locus YLR330W, strain CHS5, active compounds read low 1.01 | S. cerevisiae deletion strains, locus YLR342W, strain FKS1 (second series), active compounds read low 1.07 | S. cerevisiae deletion strains, locus YLR342W, strain FKS1, active compounds read low 0.979 | S. cerevisiae deletion strains, locus YLR357W, strain rsc2, active compounds read low 0.991 | S. cerevisiae deletion strains, locus YLR370C, strain arc18, active compounds read low 0.992 | S. cerevisiae deletion strains, locus YLR371W, strain rom2, active compounds read low 1.01 | S. cerevisiae deletion strains, locus YLR384C, strain iki3, active compounds read low 0.979 | S. cerevisiae deletion strains, locus YLR418C, strain cdc73, active compounds read low 1.02 | S. cerevisiae deletion strains, locus YML016C, strain PPZ1, active compounds read low 0.998 | S. cerevisiae deletion strains, locus YML032C, strain rad52, active compounds read low 0.995 | S. cerevisiae deletion strains, locus YML120C, strain ndi1, active compounds read low 0.985 | S. cerevisiae deletion strains, locus YML124C, strain tub3, active compounds read low 1.01 | S. cerevisiae deletion strains, locus YMR058W, strain fet3, active compounds read low 0.989 | S. cerevisiae deletion strains, locus YMR078C, strain ctf18, active compounds read low 1.01 | S. cerevisiae deletion strains, locus YMR125W, strain sto1, active compounds read low 0.959 | S. cerevisiae deletion strains, locus YMR129W, active compounds read low 0.995 | S. cerevisiae deletion strains, locus YMR205C, strain PFK2, active compounds read low 0.969 | S. cerevisiae deletion strains, locus YMR223W, strain ubp8, active compounds read low 1.03 | S. cerevisiae deletion strains, locus YMR231W, strain pep5, active compounds read low 0.976 | S. cerevisiae deletion strains, locus YMR307W, strain GAS1, active compounds read low 0.996 | S. cerevisiae deletion strains, locus YNL067W, strain RPL9B, active compounds read low 0.987 | S. cerevisiae deletion strains, locus YNL071W, strain lat1, active compounds read low 0.984 | S. cerevisiae deletion strains, locus YNL209W, strain ssb2, active compounds read low 0.979 | S. cerevisiae deletion strains, locus YNL233W, strain BNI4, active compounds read low 0.984 | S. cerevisiae deletion strains, locus YNL248C, strain rpa49, active compounds read low 1.01 | S. cerevisiae deletion strains, locus YNL250W, strain rad50, active compounds read low 1.04 | S. cerevisiae deletion strains, locus YNL271C, strain bni1, active compounds read low 1.01 | S. cerevisiae deletion strains, locus YNL298W, strain CLA4, active compounds read low 1.01 | S. cerevisiae deletion strains, locus YNL307C, strain MCK1, active compounds read low 1.02 | S. cerevisiae deletion strains, locus YNL322C, strain KRE1 (second series), active compounds read low 0.989 | S. cerevisiae deletion strains, locus YNR049C, strain mso1, active compounds read low 0.975 | S. cerevisiae deletion strains, locus YNR052C, strain pop2, active compounds read low 1.01 | S. cerevisiae deletion strains, locus YOL006C, strain TOP1, active compounds read low 0.961 | S. cerevisiae deletion strains, locus YOL012C, strain htz1 1.01 | S. cerevisiae deletion strains, locus YOL147C, strain pex11, active compounds read low 1.01 | S. cerevisiae deletion strains, locus YOR001W, strain rrp6, active compounds read low 1.01 | S. cerevisiae deletion strains, locus YOR061W, strain CKA2, active compounds read low 1.01 | S. cerevisiae deletion strains, locus YOR069W, strain VPS5, active compounds read low 1 | S. cerevisiae deletion strains, locus YOR070C, strain gyp1, active compounds read low 0.986 | S. cerevisiae deletion strains, locus YOR080W, strain dia2, active compounds read low 0.987 | S. cerevisiae deletion strains, locus YOR083W, strain WHI5, active compounds read low 1.05 | S. cerevisiae deletion strains, locus YOR106W, strain vam3, active compounds read low 1.01 | S. cerevisiae deletion strains, locus YOR136W, strain idh2, active compounds read low 1 | S. cerevisiae deletion strains, locus YOR144C, strain elg1, active compounds read low 1 | S. cerevisiae deletion strains, locus YOR184W, strain ser1, active compounds read low 1.03 | S. cerevisiae deletion strains, locus YOR265W, strain rbl2, active compounds read low 0.997 | S. cerevisiae deletion strains, locus YOR270C, strain vph1, active compounds read low 0.973 | S. cerevisiae deletion strains, locus YOR290C, strain snf2, active compounds read low 0.919 | S. cerevisiae deletion strains, locus YOR316C, strain cot1, active compounds read low 1.01 | S. cerevisiae deletion strains, locus YPL051W, strain arl3, active compounds read low 1.01 | S. cerevisiae deletion strains, locus YPL055C, strain LGE1, active compounds read low 0.93 | S. cerevisiae deletion strains, locus YPL078C, strain atp4, active compounds read low 1.01 | S. cerevisiae deletion strains, locus YPL106C, strain sse1, active compounds read low 0.978 | S. cerevisiae deletion strains, locus YPL240C, strain hsp82, active compounds read low 0.994 | S. cerevisiae deletion strains, locus YPR119W, strain clb2, active compounds read low 1.01 | S. cerevisiae deletion strains, locus YPR141C, strain kar3, active compounds read low 1 | S. cerevisiae deletion strains, locus YPR163C, strain tif3, active compounds read low 1.02 | S. cerevisiae deletion strains, locus YPR167C, strain met16, active compounds read low 1.01 | S. cerevisiae deletion strains, strain wtn01, active compounds read low 1.01 | S. cerevisiae strains, strain wild type, active compounds read low 1.01
